According to article PMC5540273 (PLoS ONE, 2017):

What was measured:
Conditions in all cases: concentration: 1 μM,replicates: in singlicate; n = 1
TESK1 = test system: TESK1
TGFBR1 = test system: TGFBR1
TGFBR2 = test system: TGFBR2
TIE1 = test system: TIE1
TIE2 = test system: T1, TIE2
T1 construct: gene TEK

TLK1 = test system: TLK1
TLK2 = test system: TLK2
TNIK = test system: TNIK
TNK1 = test system: TNK1
TNK2 = test system: TNK2
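Further: KINOMEscan kinase panel screen.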

Row | SMILES | %Inh (TESK1) [%] | %Inh (TGFBR1) [%] | %Inh (TGFBR2) [%] | %Inh (TIE1) [%] | %Inh (TIE2) [%] | %Inh (TLK1) [%] | %Inh (TLK2) [%] | %Inh (TNIK) [%] | %Inh (TNK1) [%] | %Inh (TNK2) [%]
1 | Cc1ccn2nc(-c3ccc(F)cc3)c(-c3ccncc3)c2c1.Cl [GW457859] | 34 | 12 | 0 | 0 | 0 | 6 | 0 | 58 | 0 | 0
2 | O=c1[nH]cc(-c2ccc(O)cc2)c2sc(-c3ccncc3)cc12 [GSK1033723] | 0 | 0 | 0 | 0 | 89 | 6 | 0 | 4 | 0 | 5
3 | C[C@@H](Oc1cc(-n2cnc3cc(-c4ccncc4)ccc32)sc1C(N)=O)c1ccccc1Cl [GSK479719] | 0 | 1 | 0 | 84 | 27 | 0 | 0 | 11 | 20 | 37
4 | COc1cccc(OC)c1C(=O)Nc1cccc(-c2nn3ccccc3c2-c2ccnc(Nc3cccc(F)c3)n2)c1 [GSK361065] | 1 | 0 | 17 | 19 | 12 | 19 | 0 | 6 | 31 | 29
5 | Cn1ccc2ncnc(Oc3ccc(NC(=O)Nc4ccnc(C(F)(F)F)c4)c(Cl)c3)c21 | 0 | 0 | 53 | 76 | 11 | 6 | 0 | 0 | 0 | 0
6 | COC(=O)Nc1nc2cc(Oc3ccc(NC(=O)Nc4cc(C(F)(F)F)ccc4Cl)cc3)ccc2[nH]1.Cl [GW697465] | 7 | 28 | 6 | 91.5 | 99.2 | 0 | 0 | 0 | 28 | 8
7 | O=C(Nc1ccc(Oc2ccc3nc(NC(=O)C4CC4)cn3n2)c(F)c1)c1cccn(-c2ccccc2)c1=O | 17 | 9 | 9 | 92.2 | 90.1 | 0 | 0 | 34 | 59 | 0
